# Measured values published in PubChem BioAssay (NCI).
# The panel holds about 79,000 compounds, 15% with a hit somewhere; the sample as a whole holds those more often. Values without a mark were called inactive. Activity calls are given as the source filed them. No stated cut-off is given here; in the data, active means growth inhibition above about 70%; inactive means the rest.
# Key:
# [1] = NCI Yeast Anticancer Drug Screen. Data for the rad50 strain (AID 155);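 further: 0% = growth of vehicle-only cultures of the same strain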; conditions: S. cerevisiae rad50 strain growth inhibition, active compounds read high
# Method in brief: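 Compounds were tested on a yeast strain with an engineered DNA damage repair alteration; the reported value is growth inhibition normalised to vehicle treatment.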
# [2] = NCI Yeast Anticancer Drug Screen. Data for the mec2-1 strain (AID 157); conditions: S. cerevisiae mec2-1 strain, active compounds read high
# Method in brief: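 Each compound was tested on mec2-1 yeast, a strain altered in DNA damage repair or cell cycle control. Growth inhibition is reported relative to vehicle.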
# [3] = NCI Yeast Anticancer Drug Screen. Data for the sgs1 mgt1 strain (AID 161);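 further: 0% = growth of cultures given vehicle only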; conditions: S. cerevisiae sgs1 mgt1 strain, active compounds read high
# Method in brief: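 Inhibition of yeast growth, normalised to vehicle-treated controls, is reported for a strain bearing genetic alterations in DNA damage repair.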
# [4] = NCI Yeast Anticancer Drug Screen. Data for the cln2 rad14 strain (AID 165);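 further: 0% = growth equal to vehicle treated cultures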; conditions: S. cerevisiae cln2 rad14 strain, active compounds read high
# Method in brief: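 Test compounds were added to cln2 rad14 yeast cultures; inhibition of growth was then determined by comparison with vehicle treatment.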
# [5] = NCI Yeast Anticancer Drug Screen. Data for the bub3 strain (AID 167); conditions: S. cerevisiae bub3 mutant strain, active compounds read high
# Method in brief: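 Growth of a checkpoint-deficient yeast mutant is measured after compound exposure. Values represent inhibition relative to vehicle.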
# [6] = NCI Yeast Anticancer Drug Screen. Data for the mlh1 rad18 strain (AID 175); conditions: S. cerevisiae mlh1 rad18 strain growth inhibition, active compounds read high
# Method in brief: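 Inhibition values reflect reduced growth of mutant yeast versus vehicle-treated controls following compound exposure; the mutations affect DNA damage repair.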
# [7] = at 5.0 µM (retest, dose inferred, filed as 0.5)
# [8] = at 50.0 µM (retest, dose inferred, filed as 5.0)
Compound,"growth inhibition [1, 7]","growth inhibition [1, 8]",growth inhibition ([1]; at 50.0 µM),"growth inhibition [2, 7]","growth inhibition [2, 8]",growth inhibition ([2]; at 50.0 µM),"growth inhibition [3, 7]","growth inhibition [3, 8]",growth inhibition ([3]; at 50.0 µM),"growth inhibition [4, 7]","growth inhibition [4, 8]",growth inhibition ([4]; at 50.0 µM),"growth inhibition [5, 7]","growth inhibition [5, 8]",growth inhibition ([5]; at 50.0 µM),"growth inhibition [6, 7]","growth inhibition [6, 8]",growth inhibition ([6]; at 50.0 µM)
CCC(=O)[O][Bi]([c]1ccccc1)[c]1ccccc1,79% (active),96% (active),90.2% (active),58%,97% (active),92.4% (active),68%,97% (active),92.5% (active),49%,95% (active),90% (active),81% (active),96% (active),91.5% (active),85% (active),97% (active),90% (active)
COc1cc(C=O)c(C=O)cc1OC,8%,74% (active),69.9%,6%,40%,50.2%,3%,79% (active),52.5%,9%,84% (active),89.2% (active),5%,87% (active),73.5% (active),16%,87% (active),74.5% (active)
CCOC(=O)C(N=Nc1ccc(Br)c(C)c1)C(C)=O (stereo not given),-4%,81% (active),92.2% (active),-7%,27%,84.1% (active),1%,92% (active),98% (active),11%,50%,76.8% (active),-6%,64%,88% (active),4%,88% (active),97.5% (active)
OC(CBr)c1c(Br)ccc2ccccc12 (stereo not given),3%,65%,53.6%,-6%,82% (active),5.75%,3%,77% (active),48%,-3%,65%,32.9%,-1%,77% (active),20.4%,20%,90% (active),74.7% (active)
COc1ccc2c(c1)C(Br)CCC(Br)C2=O (stereo not given),-20%,2%,47.6%,-48%,-18%,56.2%,-17%,26%,80.3% (active),13%,39%,33.5%,-36%,51%,88.7% (active),-20%,34%,91.8% (active)
CN(C)C=Nc1ccc2nonc2c1,15%,24%,10.2%,-15%,-7%,-3.55%,12%,16%,3.4%,19%,23%,7.8%,15%,13%,4.1%,8%,10%,0.9%
CC1C[N+](C)(C)C(C)C(=O)C1(c1ccccc1)c1ccccc1 (stereo not given),-9%,2%,6.6%,-2%,2%,10.9%,-23%,3%,-10.3%,-1%,-2%,-13.4%,-4%,-2%,28.2%,-6%,-4%,19.1%
CCN(CC)C(=S)N=Nc1c(O)[nH]c2ccccc12,80% (active),99% (active),82.5% (active),76% (active),99% (active),87.2% (active),81% (active),99% (active),89.3% (active),85% (active),90% (active),89.8% (active),76% (active),99% (active),91% (active),82% (active),99% (active),92% (active)
O=C1C(Sc2ccc3ccccc3c2)=C(Sc2ccc3ccccc3c2)C(=O)c2ccccc21,34%,90% (active),94.2% (active),21%,94% (active),99% (active),36%,93% (active),98.9% (active),7%,89% (active),98.3% (active),71% (active),90% (active),98.9% (active),16%,89% (active),96.8% (active)
CCCCCCCCCCCC(O)CN1CCOCC1 (stereo not given),49%,1%,98.4% (active),46%,9%,97.5% (active),49%,-2%,43.8%,46%,8%,91.5% (active),57%,31%,98.8% (active),43%,4%,94% (active)
